Reference: PubChem BioAssay (NCATS)
Results filed as inconclusive are left out. Activity calls are given as the source filed them. Calls come from the whole dose curve; as a rule, active = well fitted curve in the direction sought with a large enough effect; inconclusive = small, poorly fitted or top-dose-only effect, or another doubt; inactive = no such curve, though single readings can be large; an effect the other way counts as inactive or inconclusive.

Molecular target: Cytochrome P450 3A4 (Homo sapiens) (UniProt P08684)
Sequence (P08684 whole entry, looked up): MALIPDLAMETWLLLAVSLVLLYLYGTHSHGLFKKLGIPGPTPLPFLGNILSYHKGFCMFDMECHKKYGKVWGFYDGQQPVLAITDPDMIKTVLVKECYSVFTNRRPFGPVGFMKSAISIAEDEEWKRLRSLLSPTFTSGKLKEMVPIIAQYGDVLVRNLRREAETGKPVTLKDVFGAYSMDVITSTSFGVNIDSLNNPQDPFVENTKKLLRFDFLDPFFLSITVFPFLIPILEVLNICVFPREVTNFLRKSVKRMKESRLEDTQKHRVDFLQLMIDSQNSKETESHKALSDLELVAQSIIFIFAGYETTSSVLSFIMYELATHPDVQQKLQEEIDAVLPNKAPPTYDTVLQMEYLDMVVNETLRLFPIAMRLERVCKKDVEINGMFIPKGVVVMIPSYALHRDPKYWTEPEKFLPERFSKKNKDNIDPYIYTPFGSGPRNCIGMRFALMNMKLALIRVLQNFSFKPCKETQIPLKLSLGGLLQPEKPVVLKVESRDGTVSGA
Experiment: qHTS Assay for Inhibitors and Substrates of Cytochrome P450 3A4 (AID 884); note: nearly all actives have a fitted effect of over 50% in size; note: potency is the fitted concentration of half-maximal effect; for activity change, negative = inhibition: % is set by controls: 0 for no effect and ±100 for the full control effect
Conditions: recombinant CYP3A4, Luciferin-PPXE luminescence; series mostly up to 57.1 µM; activity change, negative = inhibition: at the top concentration
Summary of the method: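 Luminescent readout of luciferin produced by CYP3A4 (20 nM) dealkylation of Luciferin-PPXE, 25 uM (its KM). NADPH-driven reaction ran 60 min at RT after 10 min compound preincubation; data scaled to 57 uM ketoconazole as 100% inhibition.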

Compound | activity change, negative = inhibition | Potency
CC1=C(/C=C/C(C)=C/C=C/C(C)=C/C=C/C=C(C)/C=C/C=C(C)/C=C/C2=C(C)CCCC2(C)C)C(C)(C)CCC1 | -42% (inactive) | 
Cc1cn([C@H]2C[C@H](O)[C@@H](CO)O2)c(=O)[nH]c1=O | -14.6% (inactive) | 
O=c1ccn([C@@H]2O[C@H](CO)[C@@H](O)[C@H]2O)c(=O)[nH]1 | -11.8% (inactive) | 
O=C(O)CN(CCN(CC(=O)O)CC(=O)O)CC(=O)O | -8.32% (inactive) | 
OCc1ccccc1O[C@@H]1O[C@H](CO)[C@@H](O)[C@H](O)[C@H]1O | -7.83% (inactive) | 
CC1=C(/C=C/C(C)=C/C=C/C(C)=C/C=C/C=C(C)/C=C/C=C(C)/C=C/C2=C(C)C(=O)CCC2(C)C)C(C)(C)CCC1=O | 4.96% (inactive) | 
CC(Cc1ccc(O)c(O)c1)C(C)Cc1ccc(O)c(O)c1 (stereo not drawn) |  | 12.6 µM (active)
Cc1c(C)c2c(c(C)c1O)CC[C@@](C)(CCC[C@H](C)CCC[C@H](C)CCCC(C)C)O2 | 9.98% (inactive) | 
Oc1cc(O)c2c(c1)OC(c1ccc(O)c(O)c1)C(O)C2 (stereo not drawn) | -42.2% (inactive) | 

Molecular target: Cytochrome P450 3A4 (Homo sapiens) (UniProt P08684)
Experiment: qHTS Assay for Activators of Cytochrome P450 3A4 (AID 885); note: nearly all actives have a fitted effect of over 65% in size
Conditions: recombinant CYP3A4, Luciferin-PPXE luminescence, 60 min; series mostly up to 57.1 µM; activity change, positive = activation: at the top concentration
Summary of the method: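 Using 20nM recombinant human CYP3A4 in potassium phosphate (200mM), substrate Luciferin-PPXE at 25uM, luminescent luciferin detection followed a 60-min RT NADPH reaction; data scaled to 57 uM ketoconazole.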

Compound | activity change, positive = activation
CC(C(=O)O)c1ccc(N2Cc3ccccc3C2=O)cc1 (stereo not drawn) | -33.9% (inactive)
CC(Cc1ccc(O)c(O)c1)C(C)Cc1ccc(O)c(O)c1 (stereo not drawn) | -70.9% (inactive)
C=CCSSSCC=C | -37.6% (inactive)
C[C@@H]1CCC2[C@@H](C)[C@@H](O)O[C@@H]3O[C@@]4(C)CC[C@@H]1[C@@]23OO4 (stereo partly drawn) | -34.7% (inactive)

Molecular target: Cytochrome P450 2D6 (Homo sapiens) (UniProt P10635)
Sequence (P10635 whole entry, looked up): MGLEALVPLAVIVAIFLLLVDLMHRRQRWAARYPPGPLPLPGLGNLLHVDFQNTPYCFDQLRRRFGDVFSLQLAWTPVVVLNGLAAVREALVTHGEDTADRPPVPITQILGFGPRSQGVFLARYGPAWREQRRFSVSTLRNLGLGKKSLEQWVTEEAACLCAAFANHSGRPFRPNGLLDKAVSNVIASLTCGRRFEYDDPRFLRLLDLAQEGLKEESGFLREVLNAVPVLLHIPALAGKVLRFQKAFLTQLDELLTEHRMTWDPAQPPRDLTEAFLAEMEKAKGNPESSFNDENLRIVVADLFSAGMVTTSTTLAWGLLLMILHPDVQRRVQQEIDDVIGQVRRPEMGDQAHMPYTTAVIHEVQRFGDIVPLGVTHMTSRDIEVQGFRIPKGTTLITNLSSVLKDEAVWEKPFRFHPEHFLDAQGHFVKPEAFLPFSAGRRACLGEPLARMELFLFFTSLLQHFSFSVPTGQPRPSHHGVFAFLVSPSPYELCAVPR
Experiment: qHTS Assay for Inhibitors and Substrates of Cytochrome P450 2D6 (AID 891); note: potency is the fitted concentration of half-maximal effect; nearly all actives have a fitted effect of over 60% in size
Conditions: recombinant CYP2D6, luciferin-ME EGE luminescence; series mostly up to 57.1 µM; activity change, negative = inhibition: at the top concentration
Summary of the method: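 Luminescent read-out of luciferin formed by 5 nM human CYP2D6 demethylating 30 uM Luciferin-ME EGE (Km level) over 60 min at room temperature after NADPH regeneration addition. Data normalized to full inhibition by 1.43 uM quinidine.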

Compound | Potency
CC(C)N=c1cc2n(-c3ccc(Cl)cc3)c3ccccc3nc-2cc1Nc1ccc(Cl)cc1 | 2.51 µM (active)
CN(C)CCCN1c2ccccc2C(C)(C)c2ccccc21 | 3.98 µM (active)
O=C1CSC2(CCN(CCCN3c4ccccc4Sc4ccc(Cl)cc43)CC2)N1 | 0.631 µM (active)

System: not listed separately
Experiment: Confirmation and Secondary Assay for Modulators of Hemoglobin Beta Chain Splicing at IVS2 654 locus (AID 910);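 note: HeLa cells stably carrying EGFP split by mutant beta-globin IVS2-654 intron; % of control where 0% means no effect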
Conditions: HeLa EGFP-654 splicing reporter, GFP fluorescence, 48 h; series mostly up to 46.1 µM; activation (splicing correction): at the top concentration
Summary of the method: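 HeLa cells stably expressing EGFP interrupted by β-globin IVS2-654 intron, seeded overnight in Opti-MEM/2% FCS, then treated 2 days at 37 °C. Restored splicing read as total peak GFP intensity per well by laser scanning cytometry (488 nm excitation, 500–520 nm emission); 500 nM antisense PNA as control.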

Compound | activation (splicing correction)
Nc1c(Br)cc(Br)cc1CNC1CCC(O)CC1 (stereo not drawn) | -3.83% (inactive)
CC1=C(/C=C/C(C)=C/C=C/C(C)=C/C=C/C=C(C)/C=C/C=C(C)/C=C/C2=C(C)CCCC2(C)C)C(C)(C)CCC1 | 0.333% [at 38.3 µM] (inactive)
CN1Cc2c(N)cccc2C(c2ccccc2)C1 (stereo not drawn) | -1.36% (inactive)
CC(C(=O)O)c1ccc(N2Cc3ccccc3C2=O)cc1 (stereo not drawn) | 3.16% (inactive)
NC(=O)c1ncn(C2OC(CO)C(O)C2O)n1 (stereo not drawn) | -0.861% [at 38.3 µM] (inactive)
CCCC(=O)Nc1ncnc2c1ncn2C1OC2COP(=O)(O)OC2C1OC(=O)CCC (stereo not drawn) | 10.1% (inactive)
O=C(O)CN(CCN(CC(=O)O)CC(=O)O)CC(=O)O | -0.499% (inactive)
CC1=C(/C=C/C(C)=C/C=C/C(C)=C/C=C/C=C(C)/C=C/C=C(C)/C=C/C2=C(C)C(=O)CCC2(C)C)C(C)(C)CCC1=O | 1.42% [at 38.3 µM] (inactive)
CCC(=O)NCCC1CCc2ccc3c(c21)CCO3 (stereo not drawn) | 0.224% (inactive)
C=CCSSSCC=C | 1.91% (inactive)
C[C@@H]1CCC2[C@@H](C)[C@@H](O)O[C@@H]3O[C@@]4(C)CC[C@@H]1[C@@]23OO4 (stereo partly drawn) | -2.62% [at 38.3 µM] (inactive)
Oc1cc(O)c2c(c1)OC(c1ccc(O)c(O)c1)C(O)C2 (stereo not drawn) | 4.64% (inactive)
